Most compounds without a hit are left out; they make up all but 1.1% or so of the library.
RGS4 inhibitor: blocks human RGS4-accelerated GTP hydrolysis | P49798 | Transcreener GDP fluorescence polarization, RGS4-accelerated GTP hydrolysis | Potency, µM (series often up to 114 µM), inactives show at the top dose activity change, negative = inhibition, usual class: inhibitors | 390,000 compounds, 0.039% hits; further: potency means the concentration at half of the fitted maximal effect; on the % scale 0 is the no-effect control and ±100 the full control effect; nearly all actives have a fitted effect of over 75% in size
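MLSMR compounds (23 nl, pin-transferred) preincubated 10 min at room temperature with a 500nM (2x) first reagent, then RGS4 at 900nM (2x) plus Transcreener GDP mix added; fluorescence polarization (620/688 nm) read before and after 90 min at 30 °C.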
p53 reactivator: restores transcriptional activity of mutant p53; AID 504706; Potency, µM (series often up to 92.2 µM), inactives show top-dose activity change, positive = activation, most hits filed as activators; 320,000 compounds, 0.063% hits; H1299 p53-A138V BP100-luciferase reporter, luminescence, 24 h; further: potency means the concentration at half of the fitted maximal effect; % of control where 0% means no effect; nearly all actives have a fitted effect of over 45% in size
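H1299 (p53-null), stable ts p53-A138V + BP100-Luc; 1000 cells/well, Opti-MEM/10% FBS; cpd 4 pt, 1:5; 24 h, 37 deg C, 5% CO2; detection reagent 10 min RT; luminescence.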
PTHR1 ag: activates the human parathyroid hormone receptor PTHR1 | Q03431 | HEK293 GP2 PTHR1 cells, GloSensor cAMP luminescence, 1 h | Potency, µM (highest dose often 115 µM), without a hit: at the top dose activation, actives largely listed as activators | 410,000 compounds, 0.075% hits | AID 743266; further: potency means the concentration at half of the fitted maximal effect; nearly all actives have a fitted effect of over 55% in size
Target sequence (Q03431 whole entry, looked up): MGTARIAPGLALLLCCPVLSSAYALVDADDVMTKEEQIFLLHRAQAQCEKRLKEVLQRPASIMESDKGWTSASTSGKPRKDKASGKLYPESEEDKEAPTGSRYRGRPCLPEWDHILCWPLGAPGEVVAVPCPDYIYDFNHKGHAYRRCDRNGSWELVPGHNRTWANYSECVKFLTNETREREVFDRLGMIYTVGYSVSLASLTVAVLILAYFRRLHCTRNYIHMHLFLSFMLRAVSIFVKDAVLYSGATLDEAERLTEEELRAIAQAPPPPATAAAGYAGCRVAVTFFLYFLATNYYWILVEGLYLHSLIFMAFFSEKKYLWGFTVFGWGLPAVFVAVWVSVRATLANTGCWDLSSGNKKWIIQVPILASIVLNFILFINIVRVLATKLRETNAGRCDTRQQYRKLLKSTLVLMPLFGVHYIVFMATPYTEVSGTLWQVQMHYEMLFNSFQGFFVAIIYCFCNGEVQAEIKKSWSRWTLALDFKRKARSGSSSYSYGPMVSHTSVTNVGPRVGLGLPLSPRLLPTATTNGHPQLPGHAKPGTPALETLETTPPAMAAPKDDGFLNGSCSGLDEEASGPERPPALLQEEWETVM
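HEK-293-derived GP2 cells expressing PTHR1 and a GloSensor cAMP reporter, 3,000/well, plated overnight, given luciferin plus IBMX (each 0.5 mM as added) for 1 h at 37 °C, then compound for 1 h at 37 °C. Luminescence was read after 15 min at room temperature.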
LDHA block: LDHA (human) enzyme inhibition; purified LDHA, NADH/diaphorase-resazurin fluorescence; stronger effect = lower value; AID 1347041; activity change, % (values are at about 110 or 230 µM); 480,000 compounds, 0.15% hits; in the data active means activity change below about -30%; inconclusive means mostly about -25% to -30%;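 further: plate controls were DMSO wells for no effect and wells without enzyme for full effect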
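Enzyme activity of human lactate dehydrogenase 5 (2 nM; 0.06 mM NADH, 0.2 mM pyruvate, 5 min, RT) is measured via a resazurin/diaphorase fluorescence readout of residual NADH.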
BRCA1 expr up: increases BRCA1 expression; Potency, µM (series often up to 46.1 µM), without a hit: top-dose activation, most hits filed as activators; MCF7-BRCA1-FFLuc reporter, luminescence, 48 h; response scale: scaled: vehicle 0%, 10 µM genistein 100%; 380,000 compounds, 1.1% hits; AID 624202; further: potency means the concentration at half of the fitted maximal effect; nearly all actives have a fitted effect of over 80% in size
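MCF7 cells carrying a BRCA1-firefly luciferase reporter (2000 cells/well, phenol-red free MEM) were attached for 2 h at 37 °C, then given compounds for 48 h. Luminescence was read 15 min after luciferase reagent; activity normalized to genistein (10 microM) and DMSO.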
Numbers without * were called inactive; i = inactive; u = inconclusive; x = not tested or not shown; [ ] = another dose, or the depositor's remark. Unless noted, the call rests on the fitted dose curve; in most records, active means well fitted curve in the direction sought with a large enough effect; inconclusive means small, poorly fitted or top-dose-only effect, or another doubt; inactive means no such curve, though single readings can be large; an effect the other way counts as inactive or inconclusive.

SMILES | RGS4 inhibitor | p53 reactivator | PTHR1 ag | LDHA block | BRCA1 expr up
Cc1ccc(OCC(=O)O/N=C(\N)c2ccccn2)cc1 | -5% | 1% | -17% | -5 | 6.3µM*
COc1ccc(-c2nc(CSCC(=O)NC(C)c3ccccc3)c(C)o2)cc1OC (configuration not stated) | x | x | x | 6 | x
CSc1ccc(CNc2ccccn2)cc1 | -22% | u | -5% | -14 | 10µM*
O=C1CSc2sc(=S)sc2SC1 | x | x | x | 1 | x
CCOc1ccc(C2C=C(c3ccccc3)Nc3nnnn32)cc1 (configuration not stated) | 27% | u | -22% | -3 | 7.1µM*
O=C(N/N=C/c1ccc(Br)s1)c1cccs1 | -10% | 6% | -3% | -2 | 66%
O=C(NCCCN1CCOCC1)c1sc2ccccc2c1Cl | 1% | 6% | i | -2 | 11µM*
CCNC(=S)NNC(=O)c1cc(-c2cccc(OCC)c2)nc2ccccc12 | -25% | 29% | -19%[57.5 µM] | -3 | u
CCNC(=S)NNC(=O)c1cc(-c2cccc(C)c2)nc2ccccc12 | -20% | u | -13%[57.5 µM] | -4 | 4.5µM*
O=c1[nH]c(=O)n(Cc2ccco2)c2nccc(-c3ccc4c(c3)OCO4)c12 | x | x | x | 0 | x
O=C(CCSc1ccc(Cl)cc1)NC1CCCCC1 | -18% | 6% | -3% | -9 | 32%
CN(C)c1ccc(/C=N/NC(=O)c2ccnn2C)cc1 | -2% | 2% | -36% | 1 | 13µM*
CCCC(=O)Nc1nn2c(CC(C)C)nnc2s1 | x | x | x | -24 | x
CCCC(=O)Nc1ccc(-c2csc(N)n2)cc1 | x | x | x | -6 | x
O=C(Nc1nccs1)c1ccc(Br)s1 | 5% | u | 0% | 0 | 10µM*
Cc1ccc(/C=N/N2CCN(c3ccccn3)CC2)o1 | -42% | 9% | -18% | -2 | 10µM*
CCCNC(=O)C(C)OC(=O)c1cc2ccc(OC)cc2nc1C (configuration not stated) | x | x | x | 8 | x
Fc1ccc(-c2nc3ccc(Br)cn3c2Cc2cccc(F)c2)cc1 | x | x | i | -2 | 59%
Cn1c(-c2ccc(C(C)(C)C)cc2)n[nH]c1=S | -21% | 24% | -65%[57.5 µM] | -5 | 20µM*
Nc1nccnc1C(=O)NCCc1c[nH]c2ccccc12 | x | x | x | 0 | x
Cc1cccc(C)c1NC(=O)c1c[nH]c2ccccc12 | -5% | u | -12% | -4 | 3.5µM*
COc1ccc(-n2c(SC(C(=O)N3CCCC3)c3ccccc3)nnc2-c2ccncc2)cc1 (configuration not stated) | x | x | x | 2 | x
COc1cccc(-c2nc(-c3ccccn3)no2)c1OC | -33%[11.4 µM] | u | -12%[57.5 µM] | 0 | 4.5µM*
Cc1ccc(C)c(OCc2cc(C(=O)N3CCC(N4CCCC(O)C4)CC3)no2)c1 (configuration not stated) | -1% | 6% | -1% | -4 | 0%
CCN(CC)CCCNC(=O)CCC(=O)Nc1ccc2nc(N3CCCCC3)cc(C)c2c1 | 2% | u | i | 0 | 11µM*
SMILES | RGS4 inhibitor | p53 reactivator | PTHR1 ag | LDHA block | BRCA1 expr up
COc1ccc(S(=O)(=O)Nc2ccccc2OC)cc1NC(=O)c1cc2ccccc2oc1=O | -3% | 22µM* | -1% | -6 | 81%
Clc1ccc(N/N=C/c2ccncc2)cc1Cl | -8% | 20% | i | -8 | 7.1µM*
CCN1CCN(CCOc2ccc3c(=O)c(-c4ccc(Cl)cc4)c(C)oc3c2)CC1 | x | x | x | -12 | x
CN(C)c1ccc(NCc2cccc(Br)c2)cc1 | x | x | x | 30 | x
O=C(Nc1sc(-c2ccccc2)cc1C(=O)O)c1ccccc1 | -2%[11.4 µM] | u | -90% | -5 | 11µM*
CCN(CC)C(=O)c1sc2nc(N3CCOCC3)c3c(c2c1N)CCN(C)C3 | x | x | x | 7 | x
Brc1ccc(-c2cn3cccnc3n2)cc1 | 21% | u | -18% | 1 | 3.5µM*
O=C(CCCc1ccccc1)c1ccc2c(c1)OCCO2 | -18% | -19% | -13%[57.5 µM] | 3 | -78%
Cc1sc(NC(=O)c2ccsc2)c(C#N)c1C | x | x | x | -1 | x
O=C(Nc1ccc(Cl)c(Cl)c1)c1ccc(Cn2c(=O)[nH]c3ccsc3c2=O)cc1 | -15% | -19% | i | -32* | -27%
COc1ccccc1Nc1nc2ccccc2n1C | 2% | u | -43% | -1 | 4.5µM*
CCOC(=O)c1c(-c2cccs2)csc1NC(=O)CN(CC)CC | 23% | 0% | -21% | 0 | -32%[1.84 µM]
Oc1ccc(-c2cnc(-c3ccc(O)cc3)nc2)cc1 | 4% | 14µM* | -84% | -7 | u
CCCn1cnc2c(SCc3ccccc3F)nc(N)nc21 | -4% | x | -3% | -7 | 10µM*
O=C(Cc1ccc(Cl)cc1)Nc1nc2c(s1)CCCC2 | x | x | x | 8 | x
CNc1nc(C)c(C(=O)OCc2ccccc2)s1 | 17% | 27% | u | -15 | 11µM*
Cc1ccc(C(=O)Oc2oc(-c3ccco3)nc2C=Nc2ccc(Cl)cc2)cc1 | -48% | u | -43% | 0 | 2µM*
Cc1cc(SCC(=O)Nc2ccc(F)c(F)c2F)nc2ccccc12 | x | x | x | -34* | x
CC(=O)c1cccc(NC(=O)c2cc(-c3cccs3)on2)c1 | -15% | u | -3% | -5 | 10µM*
O=C(CSc1nnc(-c2ccccc2F)o1)N1CCCC1 | -10% | 27% | i | 0 | u
N#CC(C(=O)CCc1ccccc1)C(=O)NCc1ccccc1 (configuration not stated) | x | x | x | -11 | x
CCOC(=O)c1cnc(SCc2cccc(C)c2)nc1N | -7% | 20% | -2%[57.5 µM] | -2 | 10µM*
Cc1cc(C)n(-c2ccc(C(=O)Nc3sccc3C(N)=O)cc2)n1 | -37% | u | -23%[57.5 µM] | -13 | 1µM*
COc1cccc(N2CCN(c3cnc4ccccc4n3)CC2)c1 | -41% | 5% | -24% | 1 | 2µM*
O=C(/C=C/c1ccccc1)c1ccc2c(c1)OCCCCO2 | -17% | u | -8%[57.5 µM] | -3 | 2.2µM*
SMILES | RGS4 inhibitor | p53 reactivator | PTHR1 ag | LDHA block | BRCA1 expr up
Cc1ccc(C(=O)NC(C)CCc2ccccc2)cc1S(=O)(=O)N1CCOCC1 (configuration not stated) | -5% | 1% | -16% | 0 | -10%
CCN(CC)c1sc(S(C)(=O)=O)nc1S(=O)(=O)c1ccc(C)cc1 | x | x | x | -5 | x
Cc1cc(Br)cc(/C=N/NC(=O)c2ccc3c(c2)OCO3)c1O | -8% | -2% | -33% | -11 | -49%
CCCN1C(=O)CCc2cc(NS(=O)(=O)c3cc(C)ccc3C)ccc21 | x | x | x | -8 | x
O=C(/C=C/c1ccccc1[N+](=O)[O-])Nc1ccccc1 | 6% | 2% | -27% | 0 | 7.1µM*
CCOC(=O)c1nn(-c2ccc3ccccc3c2)cc1O | 17% | 15% | -73% | 0 | 2.8µM*
Cc1ccccc1-c1nc(S(=O)(=O)c2ccc3c(c2)OCCO3)c(NCCN2CCOCC2)o1 | x | x | x | 8 | x
Cc1ccc(S(=O)(=O)CCC(=O)OCC(=O)NC(C)C(C)C)cc1 (configuration not stated) | x | x | x | 10 | x
CC(C)Cn1c2c(c(=O)[nH]c1=O)C(c1ccc(F)cc1)C1=C(COC1=O)N2 (configuration not stated) | x | x | x | -1 | x
COc1cc(/C=C/C(=O)c2ccc(OCC#N)cc2)ccc1OCCC(C)C | x | x | x | 6 | x
